Results reported in PubChem BioAssay (Tox21).
Inconclusive results are not listed. The source made the active and inactive calls. Unless noted, the call rests on the fitted dose curve; in most records, active means well fitted curve in the direction sought with a large enough effect in the repeat runs; inconclusive means weak or mixed curves; inactive means no such curve, though single readings can be large; an effect the other way counts as inactive or inconclusive.

Legend:
[1] = qHTS assay to identify small molecule antagonists of the sonic hedgehog signaling (Shh) pathway (AID 1259369; calls by dose curve; further: nearly all actives have a fitted effect of over 45% in size)
How it was run: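 Stable Gli1-Luc reporter NIH/3T3 clone; quantitative HTS in stimulated mode with conditioned medium. Luminescence measured after 24hr compound treatment at 37 C.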

[2] = qHTS assay to identify small molecule agonists of the androgen receptor (AR) signaling pathway in the presence of an antagonist - cell viability counter screen (AID 1259379);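 further: MDA-kb2 human breast cancer cells carrying an MMTV luciferase reporter; series mostly up to about 92 µM; nearly all actives have a fitted effect of over 25% in size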
How it was run: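 Nilutamide-containing (3.0uM final) MDA-kb2 cultures, 3,000 cells/well, were treated with compounds across 15 concentrations. After 16 hr at 37C with no CO2, cell viability was determined by CellTiter-Fluor fluorescence in the luciferase assay wells.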

[3] = qHTS assay to identify small molecule antagonists of the estrogen receptor beta (ER-beta) signaling pathway - cell viability counter screen (AID 1259382);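 further: HEK293T cells carrying ER-beta-UAS-bla reporter stimulated with estradiol; series mostly up to about 92 µM; nearly all actives have a fitted effect of over 55% in size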
How it was run: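 Viability is scored by CellTiter-Glo luminescence (30 min, room temperature) in ER-beta-UAS-bla HEK293T wells already read for reporter fluorescence. Compound exposure lasts 16 hr at 37C alongside 1nM 17-beta-estradiol in charcoal-stripped serum medium.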

[4] = target: Estrogen receptor (Homo sapiens) (UniProt P03372); experiment: qHTS assay to identify small molecule agonists of the estrogen receptor alpha (ER-alpha) signaling pathway in the presence of an antagonist (AID 1259383; calls by dose curve; further: top concentration of the series differs between compounds; nearly all actives have a fitted effect of over 15% in size)
How it was run: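 Readout was ERE-driven luciferase luminescence in VM7Luc4E2 cells, which express full-length ER-alpha endogenously. Compounds were tested at 15 concentrations for 22hr alongside 10.0nM ICI-182,780 (final concentration).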

[5] = qHTS assay to identify small molecule agonists or antagonists of the thyroid stimulating hormone receptor (TSHR) signaling pathway - wild type cell line counter screen (AID 1259384; calls by dose curve)
How it was run: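 Counter screen in untransfected Hek293: compounds (15-point titration, triplicate) plus phosphodiesterase inhibitor Ro20-1724 added after 18 h plating; 30 min RT. Intracellular cAMP via competitive d2/cryptate immunoassay, 1 h incubation.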

[6] = target: Thyrotropin receptor (Homo sapiens) (UniProt P16473); experiment: qHTS assay to identify small molecule antagonists of the thyroid stimulating hormone receptor (TSHR) signaling pathway (AID 1259385; calls by dose curve; further: nearly all actives have a fitted effect of over 20% in size)
How it was run: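 Antagonist mode: compound-treated TSHR-expressing HEK293 cells were stimulated with 1.5 ng/mL TSH (final) in presence of Ro20-1724 for 30 min at RT. HTRF cAMP detection after 1 h; each compound tested at 15 concentrations, triplicate.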

[7] = qHTS assay to identify small molecule agonists of the estrogen receptor alpha (ER-alpha) signaling pathway in the presence of an antagonist - cell viability counter screen (AID 1259386);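 further: series mostly up to about 92 µM; cells exposed to compounds for 22 h at 37 °C before the viability read; nearly all actives have a fitted effect of over 30% in size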
How it was run: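 In this counter screen, compound effects on VM7Luc4E2 viability were tested in the presence of the antagonist ICI-182,780 at 10.0nM final. Compounds were dosed at 15 concentrations, exposure lasted 22hr, and the CellTiter-Fluor signal was read.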

[8] = target: Progesterone receptor (Homo sapiens) (UniProt P06401); experiment: qHTS assay to identify small molecule agonists of the progesterone receptor (PR) signaling pathway (AID 1346784; calls by dose curve; further: nearly all actives have a fitted effect of over 30% in size)
How it was run: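 Fluorescence from LiveBLAzer B/G FRET substrate cleavage (2 hr, RT) reported PR activation in PR-UAS-bla HEK 293T cells treated 16 hr at 37C/5% CO2 with compounds; medium contained 2% charcoal-stripped FBS.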

[9] = target: Progesterone receptor (Homo sapiens) (UniProt P06401); experiment: qHTS assay to identify small molecule antagonists of the progesterone receptor (PR) signaling pathway (AID 1346795; active means well fitted inhibition curve with a large enough effect in the signal ratio in the repeat runs, not every such curve was filed as active; the % refers to the signal ratio)
How it was run: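 Fluorescence intensity measured 2 hr after adding beta-lactamase FRET substrate to PR-UAS-bla HEK293T cells that had been co-treated 16 hr with compound and 1 nM R5020 (final concentration) in 2% charcoal-stripped FBS.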

[10] = qHTS assay to identify small molecule antagonists of the progesterone receptor (PR) signaling pathway - cell viability counter screen (AID 1346798); further: series mostly up to about 92 µM; nearly all actives have a fitted effect of over 50% in size
How it was run: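 CellTiter-Glo luminescence; PR-UAS-bla HEK293T, 3,000 cells/well; compound + R5020, 16 hr, 37C/5% CO2; 30 min RT before read.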

[11] = qHTS assay to identify small molecule agonists of the progesterone receptor (PR) signaling pathway - cell viability counter screen (AID 1346799; calls by dose curve; further: nearly all actives have a fitted effect of over 45% in size)
How it was run: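 In parallel with the beta-lactamase readout, cytotoxicity toward PR-UAS-bla HEK293T cells was measured by CellTiter-Glo luminescence following 16 hr compound incubation in 2% charcoal-stripped FBS medium.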

[12] = qHTS assay to identify small molecule antagonists of the TGF-beta/Smad signaling pathway - cell viability counter screen (AID 1346824); further: nearly all actives have a fitted effect of over 50% in size
How it was run: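 Cytotoxicity counter-screen run in the same wells as the beta-lactamase Smad reporter read: CellTiter-Glo luminescence after 30 min at room temperature. HEK 293T SBE-bla cells had 5 hr compound exposure at 37 C with TGF-beta1 (0.25 ng/mL stock).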

[13] = qHTS assay to identify small molecule agonists of the TGF-beta/Smad signaling pathway - cell viability counter screen (AID 1346829); further: top concentration of the series differs between compounds; nearly all actives have a fitted effect of over 45% in size
How it was run: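 Compound-treated SBE-bla HEK 293T cells (5 hr, 37 C) were assessed for viability with CellTiter-Glo in parallel with the reporter read.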

[14] = qHTS assay to identify small molecule agonists of the TGF-beta/Smad signaling pathway (AID 1346859; active means well fitted activation curve with a large enough effect in the signal ratio in the repeat runs, not every such curve was filed as active; the % refers to the signal ratio; further: series mostly up to about 77 µM)
How it was run: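 After overnight seeding, SBE-bla HEK 293T cells are dosed with compounds in DMSO and kept 5 hr at 37 C, 5% CO2. LiveBLAzer-type FRET substrate is then applied for 2 hr at room temperature.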

[15] = target: Thyrotropin-releasing hormone receptor (Homo sapiens) (UniProt P34981); experiment: qHTS assay to identify small molecule antagonists of the thyrotropin-releasing hormone receptor (TRHR) signaling pathway (AID 1346877; active means well fitted inhibition curve with a large enough effect in the repeat runs, not every such curve was filed as active; further: series mostly up to about 51 µM)
How it was run: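 Kinetic fluorescence (3 min, 1 s resolution) following stimulation with TRH at 1 nM final; HEK293 cells bearing human TRHR; 5 min compound preincubation at RT; concentration-response over 15 points, triplicates.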

[16] = target: Thyrotropin-releasing hormone receptor (Homo sapiens) (UniProt P34981); experiment: qHTS assay to identify small molecule agonists of the thyrotropin-releasing hormone receptor (TRHR) signaling pathway (AID 1346891; calls by dose curve;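 further: HEK293 cells expressing TRHR with calcium dye readout; series mostly up to about 58 µM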)
How it was run: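 Compounds were tested as agonists at 15 concentrations, in triplicate, on TRHR-Hek293 cells; calcium-sensitive dye fluorescence was recorded for 3 min following addition.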

[17] = Human pregnane X receptor (PXR) small molecule agonists, qHTS cell viability counter screen (AID 1346977); further: nearly all actives have a fitted effect of over 50% in size
How it was run: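 Viability counter screen: CellTiter-Fluor signal in PXR-Luc HepG2 cells, 24hr compound exposure, 37C, 5% CO2.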

[18] = target: Estrogen receptor beta (Homo sapiens) (UniProt Q92731); experiment: qHTS assay to identify small molecule agonists of the estrogen receptor beta (ER-beta) signaling pathway (AID 1259377; active means well fitted activation curve with a large enough effect in the signal ratio in the repeat runs, not every such curve was filed as active; the % refers to the signal ratio)
How it was run: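 qHTS in ER-beta-UAS-bla HEK293T cells: 6 hr settling, then 16 hr compound at 37C, then LiveBLAzer substrate 2 h at RT before fluorescence reading.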

[19] = target: Estrogen receptor beta (Homo sapiens) (UniProt Q92731); experiment: qHTS assay to identify small molecule antagonists of the estrogen receptor beta (ER-beta) signaling pathway (AID 1259378; active means well fitted inhibition curve with a large enough effect in the signal ratio in the repeat runs, not every such curve was filed as active; the % refers to the signal ratio)
How it was run: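 Antagonist mode: compounds added to beta-lactamase reporter HEK293T ER-beta-UAS cells stimulated with E2 (1nM final), 16 hr at 37C. LiveBLAzer B/G FRET substrate, 2 hours room temperature, fluorescence read-out.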

[20] = qHTS assay to identify small molecule agonists of the estrogen receptor beta (ER-beta) signaling pathway - cell viability counter screen (AID 1259380); further: nearly all actives have a fitted effect of over 30% in size
How it was run: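 Steps: plate ER-beta-UAS-bla HEK293T cells, rest 6 hr; add compounds in DMSO; incubate 16 hr at 37C, 5% CO2; add FRET substrate 2 hr; add CellTiter-Glo, wait 30 min at room temperature; read luminescence.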

Measured: Potency

Thyrotropin receptor (Homo sapiens), sequence (P16473 whole entry, looked up): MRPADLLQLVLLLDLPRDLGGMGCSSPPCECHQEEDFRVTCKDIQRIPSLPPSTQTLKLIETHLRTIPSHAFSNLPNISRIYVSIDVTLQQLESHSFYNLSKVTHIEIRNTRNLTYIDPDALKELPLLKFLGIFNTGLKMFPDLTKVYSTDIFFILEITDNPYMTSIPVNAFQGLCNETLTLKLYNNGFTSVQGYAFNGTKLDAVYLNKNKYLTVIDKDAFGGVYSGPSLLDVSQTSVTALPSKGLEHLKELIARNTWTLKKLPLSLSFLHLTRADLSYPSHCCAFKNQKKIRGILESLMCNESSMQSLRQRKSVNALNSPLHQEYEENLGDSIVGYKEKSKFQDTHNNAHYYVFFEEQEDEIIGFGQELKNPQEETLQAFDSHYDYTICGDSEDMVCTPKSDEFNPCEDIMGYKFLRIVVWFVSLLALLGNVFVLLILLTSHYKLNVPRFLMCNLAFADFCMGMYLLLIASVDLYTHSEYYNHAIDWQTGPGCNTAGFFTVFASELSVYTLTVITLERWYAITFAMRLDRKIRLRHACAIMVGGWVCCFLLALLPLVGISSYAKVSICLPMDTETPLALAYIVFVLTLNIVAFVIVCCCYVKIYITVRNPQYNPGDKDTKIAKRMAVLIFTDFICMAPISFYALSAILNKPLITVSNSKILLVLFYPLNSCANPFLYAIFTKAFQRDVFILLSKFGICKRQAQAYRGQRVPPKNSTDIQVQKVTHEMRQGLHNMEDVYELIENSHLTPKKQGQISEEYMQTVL
Estrogen receptor beta (Homo sapiens), sequence (Q92731 whole entry, looked up): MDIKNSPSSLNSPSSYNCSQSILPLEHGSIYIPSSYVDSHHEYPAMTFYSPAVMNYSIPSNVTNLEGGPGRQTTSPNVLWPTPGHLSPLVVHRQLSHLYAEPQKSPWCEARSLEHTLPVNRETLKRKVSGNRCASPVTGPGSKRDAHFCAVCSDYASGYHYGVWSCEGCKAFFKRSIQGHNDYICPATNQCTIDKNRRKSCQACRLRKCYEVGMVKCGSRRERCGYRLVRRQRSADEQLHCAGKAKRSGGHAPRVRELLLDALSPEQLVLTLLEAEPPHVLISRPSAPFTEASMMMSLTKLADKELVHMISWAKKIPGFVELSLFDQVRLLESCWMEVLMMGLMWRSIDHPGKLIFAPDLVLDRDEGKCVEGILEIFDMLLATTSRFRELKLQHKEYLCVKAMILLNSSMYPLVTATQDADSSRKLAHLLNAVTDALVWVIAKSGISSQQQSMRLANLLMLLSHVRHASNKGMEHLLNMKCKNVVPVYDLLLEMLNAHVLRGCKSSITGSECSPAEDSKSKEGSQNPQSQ
Progesterone receptor (Homo sapiens), sequence (P06401 whole entry, looked up): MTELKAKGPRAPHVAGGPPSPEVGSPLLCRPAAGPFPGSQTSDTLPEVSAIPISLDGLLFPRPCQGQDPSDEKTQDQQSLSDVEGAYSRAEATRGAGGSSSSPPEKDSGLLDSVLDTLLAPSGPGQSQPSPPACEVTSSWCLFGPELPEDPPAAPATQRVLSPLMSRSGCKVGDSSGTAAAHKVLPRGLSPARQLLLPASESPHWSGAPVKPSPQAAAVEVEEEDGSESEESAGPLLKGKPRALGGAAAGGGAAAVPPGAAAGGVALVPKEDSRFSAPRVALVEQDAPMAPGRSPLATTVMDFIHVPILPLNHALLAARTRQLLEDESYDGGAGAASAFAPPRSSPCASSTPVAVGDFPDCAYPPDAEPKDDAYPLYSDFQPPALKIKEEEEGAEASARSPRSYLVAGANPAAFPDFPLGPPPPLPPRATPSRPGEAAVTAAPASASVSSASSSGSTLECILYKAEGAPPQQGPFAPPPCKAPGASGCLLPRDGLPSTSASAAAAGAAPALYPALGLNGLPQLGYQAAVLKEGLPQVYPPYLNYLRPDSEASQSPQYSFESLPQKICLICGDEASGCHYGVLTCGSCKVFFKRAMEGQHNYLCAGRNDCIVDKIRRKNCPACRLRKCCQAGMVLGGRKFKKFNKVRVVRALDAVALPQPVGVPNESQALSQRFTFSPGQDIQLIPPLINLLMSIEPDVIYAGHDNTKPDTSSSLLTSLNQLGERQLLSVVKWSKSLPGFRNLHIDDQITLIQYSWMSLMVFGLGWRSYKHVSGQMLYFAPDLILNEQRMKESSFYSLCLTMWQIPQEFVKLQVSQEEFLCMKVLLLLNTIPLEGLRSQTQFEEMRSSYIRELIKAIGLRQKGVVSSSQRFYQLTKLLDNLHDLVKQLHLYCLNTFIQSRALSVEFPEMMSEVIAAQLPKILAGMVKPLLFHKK
Thyrotropin-releasing hormone receptor (Homo sapiens), sequence (P34981 whole entry, looked up): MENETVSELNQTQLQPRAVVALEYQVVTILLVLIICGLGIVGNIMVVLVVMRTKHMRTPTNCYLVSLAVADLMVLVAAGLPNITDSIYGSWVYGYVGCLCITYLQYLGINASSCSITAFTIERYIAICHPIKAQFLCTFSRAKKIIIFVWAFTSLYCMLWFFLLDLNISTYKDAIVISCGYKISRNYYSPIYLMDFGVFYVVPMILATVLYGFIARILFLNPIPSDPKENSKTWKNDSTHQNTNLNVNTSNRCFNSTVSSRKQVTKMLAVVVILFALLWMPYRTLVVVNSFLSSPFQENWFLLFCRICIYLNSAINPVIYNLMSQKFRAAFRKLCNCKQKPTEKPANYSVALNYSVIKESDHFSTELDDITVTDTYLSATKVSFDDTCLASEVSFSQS
Estrogen receptor (Homo sapiens), sequence (P03372 whole entry, looked up): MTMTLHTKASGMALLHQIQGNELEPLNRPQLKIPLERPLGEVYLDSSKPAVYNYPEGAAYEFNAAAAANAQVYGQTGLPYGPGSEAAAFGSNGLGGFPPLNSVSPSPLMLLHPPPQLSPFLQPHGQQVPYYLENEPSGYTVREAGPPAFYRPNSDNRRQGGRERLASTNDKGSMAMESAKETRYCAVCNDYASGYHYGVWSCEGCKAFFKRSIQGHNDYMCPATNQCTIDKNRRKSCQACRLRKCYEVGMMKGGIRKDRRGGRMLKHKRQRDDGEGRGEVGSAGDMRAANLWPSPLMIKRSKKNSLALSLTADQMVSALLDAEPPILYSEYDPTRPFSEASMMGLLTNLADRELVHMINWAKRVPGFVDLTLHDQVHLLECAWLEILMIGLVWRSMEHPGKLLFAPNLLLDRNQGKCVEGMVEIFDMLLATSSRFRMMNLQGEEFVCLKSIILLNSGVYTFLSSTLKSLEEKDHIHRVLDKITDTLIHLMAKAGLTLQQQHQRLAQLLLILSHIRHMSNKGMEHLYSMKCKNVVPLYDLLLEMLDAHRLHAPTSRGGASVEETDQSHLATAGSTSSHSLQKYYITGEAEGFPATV

CC(=O)c1ccccc1O
inactive: [1] | [2] | [3] | [4] | [5] | [6] | [7] | [8] | [9] | [10] | [11] | [12] | [13] | [14] | [15] | [16] | [17]

CC(C)(C)c1nnc(NS(=O)(=O)c2ccccc2)s1
inactive: [18] | [19] | [2] | [20] | [3] | [4] | [5] | [6] | [7] | [8] | [9] | [10] | [11] | [12] | [13] | [14] | [15] | [16] | [17]

Cc1ccc(=O)n(-c2ccccc2)c1
inactive: [18] | [19] | [2] | [3] | [4] | [5] | [6] | [7] | [8] | [9] | [10] | [11] | [12] | [13] | [14] | [15] | [16] | [17]

O=C(O)c1ccccc1OP(=O)(O)O
inactive: [18] | [19] | [2] | [20] | [3] | [4] | [5] | [6] | [7] | [8] | [9] | [12] | [13] | [14] | [15] | [16] | [17]

COc1nc(N)nc2c1ncn2[C@@H]1O[C@H](CO)[C@@H](O)[C@@H]1O
inactive: [18] | [2] | [20] | [3] | [6] | [7] | [8] | [9] | [13] | [14] | [15] | [16] | [17]

CCN1CCC[C@H]1CNC(=O)c1c(O)c(Cl)cc(Cl)c1OC
inactive: [18] | [19] | [2] | [20] | [3] | [4] | [5] | [6] | [7] | [8] | [9] | [10] | [11] | [12] | [13] | [14] | [15] | [16] | [17]

CCOC(=O)c1c(C)n(C)c2ccc(O)cc12
inactive: [1] | [2] | [3] | [5] | [6] | [7] | [8] | [9] | [11] | [12] | [13] | [14] | [15] | [16] | [17]

CO/N=C(/C(=O)N[C@@H]1C(=O)N2C(C(=O)OCOC(=O)C(C)(C)C)=C(C)CS[C@H]12)c1csc(N)n1
inactive: [18] | [19] | [2] | [20] | [3] | [5] | [6] | [7] | [8] | [9] | [11] | [12] | [13] | [14] | [17]
